These results are taken from PubChem BioAssay (NCI).

SMILES strings stand for the structures. The panel holds about 83,000 compounds, 20% with a hit somewhere; the sample as a whole holds those more often.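 96-well plates, one dose, 48 hours. Percent growth reported; active if below 10.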 Unmarked numbers belong to inactive results. Activity calls are given as the source filed them.

Among the test systems are DU-145 prostate; K-562 leukemia; MALME-3M melanoma; MDA-MB-231 breast; RXF 393 renal; SF-268 CNS; SF-295 CNS; SF-539 CNS; UACC-257 melanoma; M14 melanoma.
Common to all, as to assay: NCI-60 one-dose screen, 48 h (100 = growth as untreated, 0 = no growth, -100 = all killed)
What all share (details): 10 µM unless noted

With `CNc1ccc(-c2cc(=O)oc3ccc(Cl)cc23)cc1`, the growth in the test with DU-145 prostate is 18%; in the test on K-562 leukemia it was 11%; in the test on MALME-3M melanoma, 110%; in the test with MDA-MB-231 breast, 16.2%; in the test with RXF 393 renal, 43.1%; in the test on SF-268 CNS, 27.6%. Moreover, the growth was 18.1% in the test with SF-295 CNS, -2.97% (active) in the test on SF-539 CNS, 38% in the test on UACC-257 melanoma and 25.4% in the test on M14 melanoma.
In the case of `COc1ccc(-c2cc(NC(=O)Nc3ccc4ncsc4c3)no2)cc1`, the growth in the test on DU-145 prostate is 108%; with K-562 leukemia, 101%; in the test with MALME-3M melanoma it was 112%; in the test with MDA-MB-231 breast it was 103%; in the test with RXF 393 renal, 129%; in the test with SF-268 CNS it was 105%. The growth is 89.1% with SF-295 CNS, 102% with SF-539 CNS, 115% with UACC-257 melanoma and 106% with M14 melanoma.
Take `O=C1/C(=C/c2ccccc2)SC(=S)N1CCc1ccc(O)cc1`: the growth with DU-145 prostate is 90.1%; with K-562 leukemia, 90.9%; in the test with MALME-3M melanoma it was 92.2%; with MDA-MB-231 breast, 87.3%; in the test with RXF 393 renal, 101%; in the test on SF-268 CNS it was 85.3%. The growth is 97% with SF-295 CNS, 90.1% in the test with SF-539 CNS, 98.9% in the test on UACC-257 melanoma and 97.1% in the test on M14 melanoma.
For `CSc1nc2c(c(=O)[nH]1)C1(C(=O)Nc3ccccc31)c1c(nc(SC)[nH]c1=O)N2`, the growth in the test with DU-145 prostate was 105%; in the test on K-562 leukemia, 112%; with MALME-3M melanoma, 93.7%; in the test on MDA-MB-231 breast, 107%; in the test on RXF 393 renal it was 103%; in the test with SF-268 CNS, 98.2%. Also, the growth with SF-295 CNS was 103%; with SF-539 CNS, 102%; in the test on UACC-257 melanoma, 104%; in the test on M14 melanoma, 97.2%.
In the case of `CC1=C[C@H]2c3c(c(O)c(O)c4oc5c(C)cccc5c(=O)c34)[C@H](c3cc(O)c(O)c4oc5c(C)cccc5c(=O)c34)[C@H]2C(C)(C)C1`, the growth in the test with DU-145 prostate was 23.9%; with K-562 leukemia, 2.97% (active); in the test on MALME-3M melanoma, 18.9%; in the test on MDA-MB-231 breast it was 23.7%; with RXF 393 renal, 21.5%; with SF-268 CNS, -1.07% (active). In addition, the growth in the test with SF-295 CNS was -32.4% (active); in the test with SF-539 CNS it was -18.5% (active); in the test on UACC-257 melanoma, 23.4%; with M14 melanoma, 13.7%.
Regarding `Oc1ccccc1-c1nnc(CNc2ccc(Cl)cc2)o1`, the growth was 35.5% in the test on DU-145 prostate; 13.1% in the test on K-562 leukemia; 44% with MALME-3M melanoma; 46.9% with MDA-MB-231 breast; 37% in the test with RXF 393 renal; 27.4% in the test on SF-268 CNS. The growth with SF-295 CNS was 40.6%; in the test with SF-539 CNS, 26.7%; with UACC-257 melanoma, 12.4%; with M14 melanoma it was 10.8%.
For the compound `CCCCN(CCCC)CCCn1c(-c2ccccc2)ccc1-c1ccccc1`, the growth with DU-145 prostate was 68.3%; with K-562 leukemia it was 52.2%; in the test with MALME-3M melanoma, 86.2%; in the test on MDA-MB-231 breast, 22.9%; in the test with RXF 393 renal, 82.8%; in the test on SF-268 CNS, 73.7%. Also, the growth is 60% in the test on SF-295 CNS, 67.4% in the test with SF-539 CNS, 90.1% in the test on UACC-257 melanoma and 77.6% in the test with M14 melanoma.
With `COc1ccc(C(=O)COc2ccc(/C=C3\COc4ccc(OC)cc4C3=O)cc2)cc1`, the growth is 107% in the test on DU-145 prostate; 33.7% with K-562 leukemia; 90.2% in the test on MALME-3M melanoma; 106% in the test with MDA-MB-231 breast; 21.7% in the test on RXF 393 renal; 112% in the test with SF-268 CNS. Moreover, the growth in the test with SF-295 CNS is 144%; with SF-539 CNS it was 105%; in the test with UACC-257 melanoma, 29.2%; in the test with M14 melanoma, 95%.
With `COc1cc(-c2nc3cc(Cl)c(Cl)cc3[nH]2)ccc1OCC(=O)N=Nc1c(O)[nH]c2ccccc12`, the growth in the test on DU-145 prostate is -69.9% (active); in the test with K-562 leukemia, -32.4% (active); in the test on MALME-3M melanoma, -94% (active); with MDA-MB-231 breast, -82.2% (active); with RXF 393 renal, -75.9% (active); in the test with SF-268 CNS, -34.9% (active). Besides, the growth in the test with SF-295 CNS is -87.5% (active); in the test on SF-539 CNS, -87.3% (active); in the test on UACC-257 melanoma, -60.2% (active); with M14 melanoma, -76.1% (active).
`C(=C\c1nccc2c1[nH]c1ccccc12)/c1ccccc1`: the growth is 9.25% (active) in the test with DU-145 prostate; 69.2% in the test with K-562 leukemia; 29.4% in the test on MALME-3M melanoma; 30.7% in the test with MDA-MB-231 breast; -44.6% (active) in the test with RXF 393 renal; 41.8% in the test on SF-268 CNS. In addition, the growth with SF-295 CNS is -32% (active); in the test on SF-539 CNS, 7.92% (active); in the test on UACC-257 melanoma it was 37.5%; in the test with M14 melanoma it was 19.8%.
For `Cc1ccc2c(C(C[N+](=O)[O-])c3ccccc3)c(-c3ccccc3)[nH]c2c1` (stereo not given), the growth in the test on DU-145 prostate was 30.3% [9.5 µM]; with K-562 leukemia, 10.9% [9.5 µM]; with MALME-3M melanoma, 44.7% [9.5 µM]; with MDA-MB-231 breast, 37.2% [9.5 µM]; in the test with RXF 393 renal, 5.65% [9.5 µM] (active); with SF-268 CNS it was 35.2% [9.5 µM]. For the same compound, the growth is 9.43% [9.5 µM] (active) in the test with SF-295 CNS, 8.82% [9.5 µM] (active) with SF-539 CNS, 27.6% [9.5 µM] in the test with UACC-257 melanoma and 22.3% [9.5 µM] in the test with M14 melanoma.
As to `C=CC(=O)Nc1cccc(-c2nc(SC)nc(NCCN3CCOCC3)c2C#N)c1`, the growth with DU-145 prostate was 94.7%; with K-562 leukemia it was 87.7%; in the test with MALME-3M melanoma it was 89.6%; in the test on MDA-MB-231 breast, 87.9%; in the test with RXF 393 renal, 89.7%; in the test on SF-268 CNS it was 83.8%. In addition, the growth was 106% in the test with SF-295 CNS, 93.3% with SF-539 CNS, 94.1% in the test with UACC-257 melanoma and 89.9% in the test with M14 melanoma.
For `O=C1/C(=C/C(Cl)=C/c2ccccc2)SC(=S)N1CCc1ccc(O)cc1`, the growth in the test on DU-145 prostate is 15.8%; with K-562 leukemia, 5.68% (active); in the test on MALME-3M melanoma, -2.34% (active); in the test on MDA-MB-231 breast, 27.3%; in the test on RXF 393 renal it was -46.1% (active); in the test with SF-268 CNS it was 19.8%. In addition, the growth in the test with SF-295 CNS is 4.96% (active); with SF-539 CNS, 3.33% (active); in the test with UACC-257 melanoma, 17.4%; in the test on M14 melanoma, -12.7% (active).
